Reference: PubChem BioAssay (NCATS)
Results filed as inconclusive are left out. Activity calls are given as the source filed them. The call rests on the fitted dose curve; in most records, active means well fitted curve in the direction sought with a large enough effect; inconclusive means small, poorly fitted or top-dose-only effect, or another doubt; inactive means no such curve, though single readings can be large; an effect the other way counts as inactive or inconclusive.

What was measured:
[1] = Quantitative High-Throughput drug screen in 47 multiple myeloma cell lines against the NCATS MIPE library collection: KHM11_PLB cell viability assay (AID 1918962); further: nearly all actives have a fitted effect of over 35% in size
How it was run: (§1)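 CellTiter-Glo luminescence (ATP) after 48 h compound exposure, 37C/5% CO2; 500 cells/well; MIPE 4.0 approved/investigational drugs pinned in; DMSO = 100%, media only = 0% viability.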

[2] = Quantitative High-Throughput drug screen in 47 multiple myeloma cell lines against the NCATS MIPE library collection: JIM3_ECACC cell viability assay (AID 1918963; further: nearly all actives have a fitted effect of over 35% in size; further: potency means the concentration at half of the fitted maximal effect)
How it was run: as §1

[3] = Quantitative High-Throughput drug screen in 47 multiple myeloma cell lines against the NCATS MIPE library collection: H1112_PLB cell viability assay (AID 1918967; further: nearly all actives have a fitted effect of over 30% in size; further: potency means the concentration at half of the fitted maximal effect)
How it was run: as §1

[4] = Quantitative High-Throughput drug screen in 47 multiple myeloma cell lines against the NCATS MIPE library collection: KMS27_JCRB cell viability assay (AID 1918970); conditions: KMS27 myeloma cells, CellTiter-Glo ATP viability, 48 h; viability (% of DMSO): at 45.8 µM (top of the series); further: nearly all actives have a fitted effect of over 30% in size; further: potency means the concentration at half of the fitted maximal effect
How it was run: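 Each line is seeded at 500 cells per well and treated with library compounds for 48 hours under 37 °C, 5% CO2. CellTiter-Glo is then added for 5 min at room temperature before median relative luminescence is recorded.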

[5] = Quantitative High-Throughput drug screen in 47 multiple myeloma cell lines against the NCATS MIPE library collection: KMS12BM_JCRB cell viability assay (AID 1918971); further: nearly all actives have a fitted effect of over 35% in size; further: potency means the concentration at half of the fitted maximal effect
How it was run: (§2)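 We plated 500 myeloma cells per well, pinned in MIPE 4.0 compounds, and incubated for 48 hours at 37C. ATP was then quantified with CellTiter-Glo, with DMSO and media-only wells defining 100% and 0%.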

[6] = Quantitative High-Throughput drug screen in 47 multiple myeloma cell lines against the NCATS MIPE library collection: KMS26_JCRB cell viability assay (AID 1918975); further: nearly all actives have a fitted effect of over 45% in size; further: potency means the concentration at half of the fitted maximal effect
How it was run: as §2

[7] = Quantitative High-Throughput drug screen in 47 multiple myeloma cell lines against the NCATS MIPE library collection: MOLP8_DSMZ cell viability assay (AID 1918977); further: nearly all actives have a fitted effect of over 45% in size; further: potency means the concentration at half of the fitted maximal effect
How it was run: (§3)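 Myeloma cells (500/well) treated with MIPE 4.0 compounds for 48 h at 37 °C, 5% CO2. Viability read as ATP via CellTiter-Glo luminescence after 5 min at RT; DMSO-only wells = 100%, media-only = 0% viability.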

[8] = Quantitative High-Throughput drug screen in 47 multiple myeloma cell lines against the NCATS MIPE library collection: NCIH929_DSMZ cell viability assay (AID 1918978); further: nearly all actives have a fitted effect of over 35% in size; further: potency means the concentration at half of the fitted maximal effect
How it was run: as §3

[9] = Quantitative High-Throughput drug screen in 47 multiple myeloma cell lines against the NCATS MIPE library collection: MM1S_ATCC cell viability assay (AID 1918980); further: nearly all actives have a fitted effect of over 45% in size; further: potency means the concentration at half of the fitted maximal effect
How it was run: as §3

[10] = Quantitative High-Throughput drug screen in 47 multiple myeloma cell lines against the NCATS MIPE library collection: MM1R_ATCC cell viability assay (AID 1918981); further: nearly all actives have a fitted effect of over 35% in size; further: potency means the concentration at half of the fitted maximal effect
How it was run: as §3

[11] = Quantitative High-Throughput drug screen in 47 multiple myeloma cell lines against the NCATS MIPE library collection: LP1_DSMZ cell viability assay (AID 1918982); further: nearly all actives have a fitted effect of over 35% in size; further: potency means the concentration at half of the fitted maximal effect
How it was run: as §3

[12] = Quantitative High-Throughput drug screen in 47 multiple myeloma cell lines against the NCATS MIPE library collection: JIM1_ECACC cell viability assay (AID 1918964; further: potency means the concentration at half of the fitted maximal effect)
How it was run: as §1

[13] = Quantitative High-Throughput drug screen in 47 multiple myeloma cell lines against the NCATS MIPE library collection: JJN3_DSMZ cell viability assay (AID 1918966; further: nearly all actives have a fitted effect of over 50% in size; further: potency means the concentration at half of the fitted maximal effect)
How it was run: as §1

[14] = Quantitative High-Throughput drug screen in 47 multiple myeloma cell lines against the NCATS MIPE library collection: Karpas25_ECACC cell viability assay (AID 1918968; further: nearly all actives have a fitted effect of over 35% in size; further: potency means the concentration at half of the fitted maximal effect)
How it was run: as §1

[15] = Quantitative High-Throughput drug screen in 47 multiple myeloma cell lines against the NCATS MIPE library collection: KMS12PE_JCRB cell viability assay (AID 1918972); further: nearly all actives have a fitted effect of over 30% in size; further: potency means the concentration at half of the fitted maximal effect
How it was run: (§4)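 Myeloma cells (500 per well) were exposed to MIPE 4.0 compounds by pin transfer and incubated 48 hours at 37C, 5% CO2. Viability was read as ATP by CellTiter-Glo luminescence, normalised to DMSO (100%) and media-only (0%) wells.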

[16] = Quantitative High-Throughput drug screen in 47 multiple myeloma cell lines against the NCATS MIPE library collection: OCIMY1_PLB cell viability assay (AID 1918979); further: nearly all actives have a fitted effect of over 35% in size; further: potency means the concentration at half of the fitted maximal effect
How it was run: as §3

[17] = Quantitative High-Throughput drug screen in 47 multiple myeloma cell lines against the NCATS MIPE library collection: INA6_PLB cell viability assay (AID 1918965; further: nearly all actives have a fitted effect of over 55% in size; further: potency means the concentration at half of the fitted maximal effect)
How it was run: as §4

[18] = Quantitative High-Throughput drug screen in 47 multiple myeloma cell lines against the NCATS MIPE library collection: KMS20_JCRB cell viability assay (AID 1918973); further: potency means the concentration at half of the fitted maximal effect; nearly all actives have a fitted effect of over 45% in size
How it was run: as §1

[19] = Quantitative High-Throughput drug screen in 47 multiple myeloma cell lines against the NCATS MIPE library collection: MMM1_PLB cell viability assay (AID 1918976)
How it was run: as §3

Structure (SMILES) | Potency [1] | Potency [2] | Potency [3] | Potency [4] | Potency [5] | Potency [6] | Potency [7] | Potency [8] | Potency [9] | Potency [10] | Potency [11] | Potency [12] | Potency [13] | Potency [14] | Potency [15] | Potency [16] | Potency [17] | Potency [18] | Potency [19]
Cc1noc(-c2ccc(CSCCC(=O)O)cc2)c1NC(=O)OC(C)c1ccccc1Cl (stereo unspecified) | inactive | inactive | inactive | inactive | inactive | inactive | inactive | inactive | inactive | inactive | inactive |  |  |  |  |  |  |  | 
Nc1ccn(C[C@@H](CO)OCP(=O)(O)O)c(=O)n1 |  | inactive |  | inactive | inactive | inactive | inactive |  |  |  | inactive | inactive | inactive | inactive | inactive | inactive |  |  | 
CCCCCN=C(N)NN=Cc1c[nH]c2ccc(OC)cc12 |  | 5.26 µM (active) |  |  | 6.62 µM (active) | 10.5 µM (active) |  | 13.2 µM (active) |  |  |  | 1.48 µM (active) |  |  |  |  | 0.526 µM (active) |  | 
O=C(Nc1nnc(-c2ccco2)o1)c1cc(-c2ccccc2)nc2ccccc12 |  | 18.7 µM (active) | 18.7 µM (active) | 16.6 µM (active) | 23.5 µM (active) |  |  | 18.7 µM (active) |  |  |  | 18.7 µM (active) | 20.9 µM (active) | 18.7 µM (active) | 18.7 µM (active) |  | 16.6 µM (active) | 16.6 µM (active) | 
C[C@@H](Cc1cc2c(c(C(N)=O)c1)N(CCCO)CC2)NCCOc1ccccc1OCC(F)(F)F |  | inactive | inactive | inactive |  | inactive | inactive | inactive |  | inactive |  | inactive | inactive |  |  |  |  |  | 
C[C@@]12C[C@@]3(O)O[C@@H](O1)[C@]1(COC(=O)c4ccccc4)[C@@H]3C[C@@]12O[C@@H]1O[C@H](CO)[C@@H](O)[C@H](O)[C@@H]1O |  | inactive | inactive | inactive |  | inactive |  | inactive |  |  | inactive | inactive |  | inactive |  |  |  |  | 
CC(C)(O)CC[C@@H](O)[C@](C)(O)[C@H]1CC[C@@]2(O)C3=CC(=O)[C@@H]4C[C@@H](O)[C@@H](O)C[C@]4(C)[C@@H]3CC[C@]12C |  | inactive | inactive | inactive |  |  |  | inactive |  | inactive | inactive | inactive | inactive | inactive | inactive | inactive |  |  | 
CC(C)(C)c1nc2c3cc[nH]c(=O)c3c3cc(F)ccc3c2[nH]1 |  | 1.87 µM (active) | 1.18 µM (active) | inactive |  | 0.0118 µM (active) |  |  | 14.8 µM (active) | 2.64 µM (active) |  | inactive | 0.662 µM (active) |  | inactive |  | 0.418 µM (active) |  | 0.662 µM (active)
COC1=C2C[C@@H](C)C[C@H](OC)[C@@H](O)[C@@H](C)C=C(C)[C@H](OC(N)=O)[C@@H](OC)C=CC=C(C)C(=O)NC(=CC1=O)C2=O |  | 0.209 µM (active) | 1.87 µM (active) |  | 0.118 µM (active) | 0.0526 µM (active) |  | 0.118 µM (active) | 0.059 µM (active) | 0.0372 µM (active) | 1.18 µM (active) | 7.43 µM (active) | 0.0662 µM (active) | 0.118 µM (active) |  | 0.166 µM (active) | 0.148 µM (active) |  | 1.05 µM (active)
CCCCOc1ccc(C(=O)Nc2ccc(F)cc2F)cc1 |  | inactive | inactive | inactive |  |  |  | inactive |  |  | inactive | inactive |  | inactive |  |  |  |  | 
COc1cc([C@@H]2c3cc4c(cc3[C@@H](O[C@@H]3O[C@@H]5CO[C@@H](c6cccs6)O[C@@H]5[C@H](O)[C@@H]3O)[C@H]3COC(=O)[C@H]23)OCO4)cc(OC)c1O |  | 0.833 µM (active) | 0.59 µM (active) | 0.132 µM (active) | 1.32 µM (active) | 16.6 µM (active) |  | 14.8 µM (active) | 0.059 µM (active) | 0.0743 µM (active) |  | 0.209 µM (active) | 13.2 µM (active) | 1.87 µM (active) | 1.32 µM (active) | 8.33 µM (active) | 0.0469 µM (active) | 0.418 µM (active) | 
COc1cc(CCc2cc(NC(=O)c3ccc(N4C[C@@H](C)N[C@@H](C)C4)cc3)n[nH]2)cc(OC)c1 |  | 14.8 µM (active) | 11.8 µM (active) | 18.7 µM (active) | 11.8 µM (active) | 20.9 µM (active) | 18.7 µM (active) | 10.5 µM (active) | 20.9 µM (active) | 26.4 µM (active) |  | 2.35 µM (active) |  | 16.6 µM (active) | 16.6 µM (active) |  | 9.35 µM (active) | 4.69 µM (active) | 16.6 µM (active)
NC(=O)Nc1cc(-c2ccc(CN3CCOCC3)cc2)sc1C(N)=O |  | 4.69 µM (active) | 5.26 µM (active) |  | 20.9 µM (active) | 23.5 µM (active) | 14.8 µM (active) |  | 16.6 µM (active) | 20.9 µM (active) |  | 1.48 µM (active) | 1.18 µM (active) | 1.32 µM (active) | 1.18 µM (active) |  | 1.05 µM (active) | 2.64 µM (active) | 6.62 µM (active)
OC[C@@H](O)[C@@H](O)[C@H](O)[C@@H](O)CO |  | inactive |  | inactive | inactive | inactive |  | inactive |  | inactive | inactive | inactive | inactive | inactive | inactive | inactive | inactive |  | 
